# Values of other authors in PubChem BioAssay AID977611.
# About 3,900 (100%) of roughly 3,900 compounds were called active. No cut-off is given here; in the data, nearly all actives have Kd up to about 4200 µM. The set was probably picked from earlier hits. This is one part of the list. Where a SMILES comes first, the peptide text is derived from it. Non-standard residues stand in square brackets, D forms with d. Square brackets hold non-standard residues; d marks the D form. Residues, ends and D or L forms follow the SMILES beside them. Peptide text beside a SMILES is read from it. [ ]: non-standard residue; d: D form. Orn(CH(NH2)2) = NC(N)NCCC[C@H](N)C(=O)O
# Experiment: PubChem AID 977611
# Settings: PDB protein-ligand complexes, literature Kd
molecule,measurement,setting,value
COc1ccc(C[C@H](NC(=O)[C@@H](C)NC(=O)CN2CCOCC2)C(=O)N[C@@H](Cc2ccccc2)[C@@H](O)[C@H](C)CO)cc1,Kd,"protein: yCP, PDB entry 4qlv",0.014 µM (active)
CCC[C@H](COc1ccc(-c2nc3ccccc3n2Cc2ccccc2)cc1)n1c(-c2ccccc2)nc2ccccc21,Kd,"protein: Retinal rod rhodopsin-sensitive cGMP 3',5'-cyclic phosphodiesterase subunit delta, PDB entry 4jvb",0.039 µM (active)
C[C@H](NC(=O)CN)C(=O)N[C@@H](Cc1ccccc1)C(=O)N[C@@H](Cc1ccccc1)C(=O)N[C@@H](CO)C(=O)N[C@@H](C)C(=O)N[C@@H](CCCNC(N)N)C(=O)NCC(=O)N[C@@H](Cc1cnc[nH]1)C(=O)N[C@@H](CCCNC(N)N)C(=O)N1CCC[C@H]1C(=O)O (H-GAFFSA[Orn(CH(NH2)2)]GH[Orn(CH(NH2)2)]P-OH),Kd,"protein: fibrinogen-binding protein SdrG, PDB entry 1r17",0.379 µM (active)
CC[C@H](C)[C@H](NC(=O)[C@@H]1CCCN1C(=O)[C@H](CCCNC(N)N)NC(=O)[C@@H]1CCCN1C(=O)[C@H](Cc1cnc[nH]1)NC(=O)[C@@H](N)CO)C(=O)N[C@@H](CCCNC(N)N)C(=O)N[C@H](C(=O)O)C(C)C (H-SHP[Orn(CH(NH2)2)]PI[Orn(CH(NH2)2)]V-OH),Kd,"protein: Chaperone protein DnaK, PDB entry 4ezr",6.3 µM (active)
H-GSLLRVQAHIRKKMV-OH,Kd,"protein: Myosin A tail domain interacting protein MTIP-delta60, PDB entry 4r1e",0.052 µM (active)
CSCC[C@H](NC(=O)[C@H](CCC(=O)O)NC(=O)[C@H](CCCNC(N)N)NC(=O)[C@@H](N)Cc1cnc[nH]1)C(=O)N[C@@H](C)C(=O)N[C@H](C(=O)N[C@@H](CC(=O)O)C(=O)N[C@@H](CS)C(=O)N1CCC[C@H]1C(=O)O)C(C)C (H-H[Orn(CH(NH2)2)]EMAVDCP-OH),Kd,"protein: Par-6 PDZ domain, PDB entry 1x8s",8 µM (active)
CSCC[C@H](NC(=O)[C@H](Cc1cnc[nH]1)NC(=O)[C@@H](NC(=O)[C@H](CCCCN)NC(=O)[C@H](C)NC(=O)[C@H](CO)NC(=O)[C@H](C)NC(=O)[C@@H](N)CCCNC(N)N)[C@@H](C)O)C(=O)N[C@@H](Cc1ccc(O)cc1)C(=O)N1CCC[C@H]1C(=O)N[C@H](C(=O)N[C@@H](CCCNC(N)N)C(=O)N[C@@H](CC(N)=O)C(=O)N[C@@H](Cc1ccc(O)cc1)C(=O)N[C@@H](CO)C(=O)N1CCC[C@H]1C(=O)O)C(C)C (H-[Orn(CH(NH2)2)]ASAKTHMYPV[Orn(CH(NH2)2)]NYSP-OH),Kd,"protein: ezrinradixinmoesin (ERM) proteins, PDB entry 2emt",0.201 µM (active)
CC(C)C[C@H](NC(=O)[C@H](CCC(=O)O)NC(=O)[C@@H](N)CCCNC(N)N)C(=O)N[C@@H](CC(C)C)C(=O)N1CCC[C@H]1C(=O)N[C@@H](CCC(=O)O)C(=O)N[C@@H](CC(C)C)C(=O)N1CCC[C@H]1C(=O)N[C@@H](Cc1cnc[nH]1)C(=O)N1CCC[C@H]1C(=O)N1CCC[C@H]1C=O (H-[Orn(CH(NH2)2)]ELLPELPHPP-aldehyde),Kd,"protein: MIT domain of Saci1372 (Vps4), PDB entry 2w2u",35 µM (active)
CC[C@H](C)[C@H](NC(=O)[C@H](CO)NC(=O)[C@H](CCCNC(N)N)NC(=O)CNC(=O)[C@H](C)NC(=O)[C@H](CCC(=O)O)NC(=O)[C@H](CCCCN)NC(=O)[C@@H](NC(=O)[C@@H](NC(=O)[C@H](C)NC(=O)[C@@H](NC(=O)[C@H](CC(C)C)NC(=O)[C@H](CO)NC(=O)CN)C(C)C)[C@@H](C)O)C(C)C)C(=O)N[C@@H](Cc1cnc[nH]1)C(=O)N[C@@H](CCC(=O)O)C(=O)N[C@H](C(=O)N1CCC[C@H]1C(=O)N[C@@H](CCCNC(N)N)C(=O)O)[C@@H](C)CC (H-GSLVATVKEAG[Orn(CH(NH2)2)]SIHEIP[Orn(CH(NH2)2)]-OH),Kd,"protein: the BTB domain from B-cell lymphoma 6 protein(BCL6), PDB entry 1r2b",11.4 µM (active)
CSCC[C@H](NC(=O)[C@H](CCCCN)NC(=O)[C@@H](NC(=O)[C@H](Cc1ccc(O)cc1)NC(=O)[C@@H](NC(=O)CNC(=O)[C@@H](NC(=O)[C@@H](N)[C@@H](C)O)[C@@H](C)O)C(C)C)C(C)C)C(=O)N1CCC[C@H]1C(=O)N1CCC[C@H]1C(=O)O (H-TTGVYVKMPP-OH),Kd,"protein: AP50, PDB entry 1h6e",0.7 µM (active)
CC[C@H](C)[C@H](NC(=O)[C@H](Cc1cnc[nH]1)NC(=O)[C@H](C)NC(=O)[C@H](CCC(N)=O)NC(=O)[C@@H](NC(=O)[C@H](CCCNC(N)N)NC(=O)[C@H](CC(C)C)NC(=O)[C@H](CC(C)C)NC(=O)[C@H](CO)NC(=O)[C@@H]1CCCN1C(=O)[C@@H](NC(=O)[C@H](CC(N)=O)NC(=O)[C@@H](N)CCCCN)[C@@H](C)CC)C(C)C)C(=O)N[C@@H](CCCNC(N)N)C(=O)N[C@@H](CCCCN)C(=O)N[C@@H](CCCCN)C(=O)N[C@@H](CCSC)C(=O)N[C@H](C(=O)O)C(C)C (HELM PEPTIDE1{K.N.I.P.S.L.L.[NC(N)NCCC[C@H](N[*:1])C(=O)[*:2]].V.Q.A.H.I.[NC(N)NCCC[C@H](N[*:1])C(=O)[*:2]].K.K.M.V}$$$$V2.0),Kd,"protein: MYOSIN A TAIL DOMAIN INTERACTING PROTEIN, PDB entry 4aom",0.085 µM (active)
NC(=O)CC[C@H](NC(=O)CCc1ccc(-c2cc(-c3ccccc3)cs2)cc1)C(=O)N[C@@H](CCC(=O)O)C(N)=O,Kd,"protein: Macrophage metalloelastase, PDB entry 3tsk",0.067 µM (active)
CCC(CC)Nc1cc(C)nc(Oc2c(C)cc(C)cc2C)c1C,Kd,"protein: Corticotropin-releasing factor receptor 1, T4-Lysozyme chimeric construct, PDB entry 4k5y",0.0067 µM (active)
C=C/C(C)=C\[C@@]1(C)SC(=O)C(C(C)=O)=C1O,Kd,"protein: 3-OXOACYL-[ACYL-CARRIER-PROTEIN] SYNTHASE 1, PDB entry 4c6u",25.6 µM (active)
same,Kd,"protein: 3-OXOACYL-[ACYL-CARRIER-PROTEIN] SYNTHASE 1, PDB entry 4c6v",25.6 µM (active)
C=C/C(C)=C/[C@@]1(C)SC(=O)/C(=C(\O)C(F)(F)F)C1=O,Kd,"protein: 3-OXOACYL-[ACYL-CARRIER-PROTEIN] SYNTHASE 1, PDB entry 4c73",12.1 µM (active)
CNc1nc2c(CC[C@H]3O[C@@H](OC)[C@H](OC)[C@@H]3O)c3nc(N)[nH]c(=O)c3cc2[nH]1,Kd,"protein: tRNA guanine transglycosylase (TGT), PDB entry 4lbu",0.276 µM (active)
CNc1nc2c(CC[C@H]3O[C@@H](OC)[C@H](O)[C@@H]3O)c3nc(N)[nH]c(=O)c3cc2[nH]1,Kd,"protein: tRNA guanine transglycosylase (TGT), PDB entry 4leq",0.288 µM (active)
O=C(O)c1ccc2nsnc2c1,Kd,"protein: Pantothenate synthetase (T2A, E77G mutation), PDB entry 4ddm",3500 µM (active)
COc1ccc([C@H]2OC[C@H](C)[C@@H]([C@@H](C)[C@@H](OC)[C@@H](C)CCC(=O)[C@H](C)[C@@H](C/C=C/N(C)C=O)OC)O2)cc1,Kd,"protein: Actin, alpha skeletal muscle, PDB entry 4k43",0.132 µM (active)
